# How the values were obtained:
# Test in all cases: DAPPL (digital affinity profiling via proximity ligation, sequencing); 10 mM Tris-HCl pH 7.5, 50 mM NaCl, 1 mM DTT, 4% glycerol, room temperature, 30 min; GST-TFs on glutathione beads, 16-mer random dsDNA library, 0.1% formaldehyde crosslink after washing; high values mean tight binding
# Details in all cases: protein: recombinant; tags: N-terminal GST; dsDNA, one strand shown
# [1] = target: T1, FLI1 (Homo sapiens, UniProt Q01543 1-452)
# T1 sequence: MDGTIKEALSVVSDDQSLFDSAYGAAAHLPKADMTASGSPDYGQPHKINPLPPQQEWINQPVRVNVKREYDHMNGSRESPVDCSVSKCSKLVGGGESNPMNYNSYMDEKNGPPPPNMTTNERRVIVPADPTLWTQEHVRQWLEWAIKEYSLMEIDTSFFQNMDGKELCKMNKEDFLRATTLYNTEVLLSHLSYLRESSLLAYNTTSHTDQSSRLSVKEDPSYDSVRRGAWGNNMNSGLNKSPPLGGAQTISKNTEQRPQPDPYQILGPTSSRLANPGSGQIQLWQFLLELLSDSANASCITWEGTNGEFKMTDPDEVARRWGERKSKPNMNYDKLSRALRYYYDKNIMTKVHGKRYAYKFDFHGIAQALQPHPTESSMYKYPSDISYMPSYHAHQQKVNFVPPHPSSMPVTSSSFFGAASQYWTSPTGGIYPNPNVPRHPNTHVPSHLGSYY
# Method in brief: (§1)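 Yeast served to express human transcription factors as GST fusions, which were then captured on glutathione beads and labelled with DNA barcodes. Pooled with a tag-only sample, they were incubated with 200 nmole of a 16-mer random double-stranded DNA library for 30 min at room temperature in Tris/NaCl/DTT/glycerol buffer, washed, crosslinked with 0.1% formaldehyde, ligated by proximity, amplified by PCR and sequenced. Dividing each hexamer's read frequency for a factor by its frequency for the tag-only sample gives the binding signal.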
# [2] = target: T2, GABPA (Homo sapiens, UniProt Q06546 1-454)
# T2 sequence: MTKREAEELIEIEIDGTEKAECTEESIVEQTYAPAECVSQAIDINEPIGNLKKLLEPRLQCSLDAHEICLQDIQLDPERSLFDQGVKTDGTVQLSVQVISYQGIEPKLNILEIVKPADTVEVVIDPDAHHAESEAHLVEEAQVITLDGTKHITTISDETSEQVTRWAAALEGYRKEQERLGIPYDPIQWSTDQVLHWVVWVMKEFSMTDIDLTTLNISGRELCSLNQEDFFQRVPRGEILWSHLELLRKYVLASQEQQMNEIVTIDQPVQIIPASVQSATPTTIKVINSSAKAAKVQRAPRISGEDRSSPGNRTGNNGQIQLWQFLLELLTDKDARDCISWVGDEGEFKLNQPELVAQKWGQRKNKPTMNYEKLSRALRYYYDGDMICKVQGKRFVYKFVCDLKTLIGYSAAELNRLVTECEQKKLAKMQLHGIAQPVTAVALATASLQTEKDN
# Method in brief: as §1
# [3] = target: T3, ERG (Homo sapiens, UniProt P11308 1-479)
# T3 sequence: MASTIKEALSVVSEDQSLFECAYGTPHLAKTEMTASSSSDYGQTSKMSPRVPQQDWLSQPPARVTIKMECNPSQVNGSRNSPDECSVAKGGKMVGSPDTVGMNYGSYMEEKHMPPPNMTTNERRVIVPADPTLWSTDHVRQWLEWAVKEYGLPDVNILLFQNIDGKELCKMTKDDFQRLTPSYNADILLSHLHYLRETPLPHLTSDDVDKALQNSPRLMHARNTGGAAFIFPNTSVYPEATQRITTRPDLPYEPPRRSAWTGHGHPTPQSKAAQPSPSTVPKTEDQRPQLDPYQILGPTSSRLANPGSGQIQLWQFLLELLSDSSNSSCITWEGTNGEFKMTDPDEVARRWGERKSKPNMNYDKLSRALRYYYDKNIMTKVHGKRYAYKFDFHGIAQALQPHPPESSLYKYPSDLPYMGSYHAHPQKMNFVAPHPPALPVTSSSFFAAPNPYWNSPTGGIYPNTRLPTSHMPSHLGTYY
# Method in brief: as §1
# [4] = target: ELF1 (Homo sapiens, UniProt P32519 1-619)
# Method in brief: as §1
# [5] = target: T4, EHF (Homo sapiens, UniProt Q9NZC4 1-300)
# T4 sequence: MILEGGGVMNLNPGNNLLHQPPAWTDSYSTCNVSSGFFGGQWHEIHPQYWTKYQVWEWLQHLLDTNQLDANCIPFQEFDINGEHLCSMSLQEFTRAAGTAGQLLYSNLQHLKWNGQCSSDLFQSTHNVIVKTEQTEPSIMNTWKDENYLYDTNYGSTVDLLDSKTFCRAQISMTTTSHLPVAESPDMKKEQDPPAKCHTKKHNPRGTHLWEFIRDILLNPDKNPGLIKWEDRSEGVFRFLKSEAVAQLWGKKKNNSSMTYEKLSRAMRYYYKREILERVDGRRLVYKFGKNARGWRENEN
# Method in brief: as §1
# [6] = target: T5, ELK3 (Homo sapiens, UniProt P41970 1-407)
# T5 sequence: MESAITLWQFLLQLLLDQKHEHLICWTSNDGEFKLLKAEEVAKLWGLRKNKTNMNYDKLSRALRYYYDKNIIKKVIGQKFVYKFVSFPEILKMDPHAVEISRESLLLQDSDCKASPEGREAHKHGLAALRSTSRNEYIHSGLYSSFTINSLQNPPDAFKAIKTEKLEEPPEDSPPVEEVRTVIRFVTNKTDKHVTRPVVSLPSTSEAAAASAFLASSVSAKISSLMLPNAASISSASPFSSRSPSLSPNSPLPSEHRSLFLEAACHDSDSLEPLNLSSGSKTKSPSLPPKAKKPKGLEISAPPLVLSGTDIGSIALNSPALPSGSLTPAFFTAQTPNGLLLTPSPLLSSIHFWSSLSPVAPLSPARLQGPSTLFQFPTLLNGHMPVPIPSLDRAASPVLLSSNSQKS
# Method in brief: as §1
# [7] = target: T6, SPIC (Homo sapiens, UniProt Q8N5J4 1-248)
# T6 sequence: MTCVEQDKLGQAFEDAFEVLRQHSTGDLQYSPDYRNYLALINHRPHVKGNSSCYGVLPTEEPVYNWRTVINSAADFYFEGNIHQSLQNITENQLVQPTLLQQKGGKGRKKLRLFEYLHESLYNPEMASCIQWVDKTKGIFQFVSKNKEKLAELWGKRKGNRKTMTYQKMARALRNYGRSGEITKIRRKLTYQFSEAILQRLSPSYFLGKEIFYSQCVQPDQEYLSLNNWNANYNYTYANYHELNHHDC
# Method in brief: as §1
# [8] = target: ETV1 (Homo sapiens, UniProt P50549 1-477)
# Method in brief: as §1
# [9] = target: T7, ERF (Homo sapiens, UniProt P50548 1-548)
# T7 sequence: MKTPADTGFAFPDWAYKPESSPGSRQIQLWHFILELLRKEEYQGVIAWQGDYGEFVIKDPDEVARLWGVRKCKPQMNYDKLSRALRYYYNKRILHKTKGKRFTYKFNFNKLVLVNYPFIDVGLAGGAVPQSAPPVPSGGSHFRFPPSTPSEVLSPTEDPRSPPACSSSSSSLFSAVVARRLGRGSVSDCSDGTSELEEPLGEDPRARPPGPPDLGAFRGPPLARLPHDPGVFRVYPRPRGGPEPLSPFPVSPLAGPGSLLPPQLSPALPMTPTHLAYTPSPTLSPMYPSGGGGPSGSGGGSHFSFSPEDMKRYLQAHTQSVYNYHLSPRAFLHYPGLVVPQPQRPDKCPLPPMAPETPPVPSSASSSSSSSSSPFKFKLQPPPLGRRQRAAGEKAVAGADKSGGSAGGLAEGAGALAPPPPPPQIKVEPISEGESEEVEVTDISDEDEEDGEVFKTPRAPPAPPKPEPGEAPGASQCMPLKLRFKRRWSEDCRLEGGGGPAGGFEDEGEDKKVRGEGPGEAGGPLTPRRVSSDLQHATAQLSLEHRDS
# Method in brief: as §1
# [10] = target: T8, ETV3L (Homo sapiens, UniProt Q6ZN32 1-361)
# T8 sequence: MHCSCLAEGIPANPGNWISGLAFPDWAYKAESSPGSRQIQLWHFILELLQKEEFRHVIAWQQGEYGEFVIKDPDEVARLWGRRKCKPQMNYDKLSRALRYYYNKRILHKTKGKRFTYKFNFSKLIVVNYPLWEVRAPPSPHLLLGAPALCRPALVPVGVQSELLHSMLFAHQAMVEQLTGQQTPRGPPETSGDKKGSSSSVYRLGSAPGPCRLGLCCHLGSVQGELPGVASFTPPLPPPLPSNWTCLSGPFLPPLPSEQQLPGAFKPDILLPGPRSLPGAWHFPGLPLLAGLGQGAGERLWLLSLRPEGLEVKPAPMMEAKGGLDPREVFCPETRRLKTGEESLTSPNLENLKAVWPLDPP
# Method in brief: as §1
# [11] = target: T9, ETS2 (Homo sapiens, UniProt P15036 1-469)
# T9 sequence: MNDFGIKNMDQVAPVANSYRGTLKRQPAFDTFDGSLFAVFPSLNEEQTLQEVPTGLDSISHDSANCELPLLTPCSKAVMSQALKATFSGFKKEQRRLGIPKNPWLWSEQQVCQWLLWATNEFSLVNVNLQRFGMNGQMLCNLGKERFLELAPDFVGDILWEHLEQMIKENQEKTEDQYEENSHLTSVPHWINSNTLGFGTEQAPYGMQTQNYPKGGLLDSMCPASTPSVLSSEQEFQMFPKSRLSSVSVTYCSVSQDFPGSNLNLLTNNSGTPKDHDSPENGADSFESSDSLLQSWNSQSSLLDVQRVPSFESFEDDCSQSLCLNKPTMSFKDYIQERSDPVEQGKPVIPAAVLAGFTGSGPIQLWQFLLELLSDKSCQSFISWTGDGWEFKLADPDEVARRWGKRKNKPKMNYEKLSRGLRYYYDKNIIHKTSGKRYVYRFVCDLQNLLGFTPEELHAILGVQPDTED
# Method in brief: as §1
# [12] = target: T10, ETV7 (Homo sapiens, UniProt Q9Y603 1-341)
# T10 sequence: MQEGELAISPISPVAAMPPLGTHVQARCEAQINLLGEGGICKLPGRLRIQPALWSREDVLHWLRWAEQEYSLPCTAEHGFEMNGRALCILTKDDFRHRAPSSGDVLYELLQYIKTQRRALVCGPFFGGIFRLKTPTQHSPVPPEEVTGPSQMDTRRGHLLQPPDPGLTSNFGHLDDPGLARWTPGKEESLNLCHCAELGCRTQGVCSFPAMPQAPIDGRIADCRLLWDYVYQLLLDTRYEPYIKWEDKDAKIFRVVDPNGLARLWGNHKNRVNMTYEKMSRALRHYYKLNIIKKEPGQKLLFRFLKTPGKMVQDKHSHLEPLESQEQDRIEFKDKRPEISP
# Method in brief: as §1
# [13] = target: T11, ETV3 (Homo sapiens, UniProt P41162-2 1-143)
# T11 sequence: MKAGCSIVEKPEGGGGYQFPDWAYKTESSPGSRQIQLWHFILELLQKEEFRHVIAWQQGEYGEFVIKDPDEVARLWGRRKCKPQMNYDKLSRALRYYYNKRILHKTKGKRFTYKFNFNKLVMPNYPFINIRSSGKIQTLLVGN
# Method in brief: as §1
# Chain of ETV1 (P50549 whole entry): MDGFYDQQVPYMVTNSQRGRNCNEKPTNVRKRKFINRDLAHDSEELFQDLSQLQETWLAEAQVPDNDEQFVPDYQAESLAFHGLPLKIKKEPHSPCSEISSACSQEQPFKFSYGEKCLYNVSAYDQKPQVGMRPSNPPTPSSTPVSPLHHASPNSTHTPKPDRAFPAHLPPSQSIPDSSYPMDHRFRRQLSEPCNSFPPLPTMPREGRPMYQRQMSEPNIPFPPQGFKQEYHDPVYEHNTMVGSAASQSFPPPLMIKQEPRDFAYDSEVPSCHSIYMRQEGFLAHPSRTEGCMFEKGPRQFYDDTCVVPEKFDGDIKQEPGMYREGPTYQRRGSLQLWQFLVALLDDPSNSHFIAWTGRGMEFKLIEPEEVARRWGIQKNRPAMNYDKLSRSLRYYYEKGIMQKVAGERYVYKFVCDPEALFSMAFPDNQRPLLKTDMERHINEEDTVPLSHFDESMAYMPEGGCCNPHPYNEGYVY
# Chain of ELF1 (P32519 whole entry): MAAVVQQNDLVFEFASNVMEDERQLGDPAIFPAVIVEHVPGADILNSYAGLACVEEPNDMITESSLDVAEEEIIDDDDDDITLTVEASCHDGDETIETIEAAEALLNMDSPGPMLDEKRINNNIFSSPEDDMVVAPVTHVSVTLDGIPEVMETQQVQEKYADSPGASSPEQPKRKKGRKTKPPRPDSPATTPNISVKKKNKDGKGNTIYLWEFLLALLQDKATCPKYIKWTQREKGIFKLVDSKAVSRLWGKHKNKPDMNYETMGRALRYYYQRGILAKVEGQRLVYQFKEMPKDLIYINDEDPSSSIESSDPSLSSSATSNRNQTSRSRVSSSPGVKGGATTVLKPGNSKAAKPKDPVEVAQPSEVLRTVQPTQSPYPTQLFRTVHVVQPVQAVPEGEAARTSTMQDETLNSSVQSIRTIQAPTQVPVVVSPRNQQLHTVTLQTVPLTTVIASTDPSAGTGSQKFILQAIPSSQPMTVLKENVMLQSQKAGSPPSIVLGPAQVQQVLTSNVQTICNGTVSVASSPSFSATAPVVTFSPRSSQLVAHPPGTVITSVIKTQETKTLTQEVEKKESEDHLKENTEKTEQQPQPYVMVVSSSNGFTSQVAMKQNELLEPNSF
sequence,measurement,setting,value
TCTAGA,binding signal,[1],"1.05 fold enrichment (6-mer frequency, TF over GST control)"
same,binding signal,[2],"1.02 fold enrichment (6-mer frequency, TF over GST control)"
same,binding signal,[3],"1 fold enrichment (6-mer frequency, TF over GST control)"
same,binding signal,[4],"1 fold enrichment (6-mer frequency, TF over GST control)"
same,binding signal,[5],"1.11 fold enrichment (6-mer frequency, TF over GST control)"
same,binding signal,[6],"1.18 fold enrichment (6-mer frequency, TF over GST control)"
same,binding signal,[7],"1.05 fold enrichment (6-mer frequency, TF over GST control)"
same,binding signal,[8],"1.02 fold enrichment (6-mer frequency, TF over GST control)"
same,binding signal,[9],"1.03 fold enrichment (6-mer frequency, TF over GST control)"
same,binding signal,[10],"1.03 fold enrichment (6-mer frequency, TF over GST control)"
same,binding signal,[11],"1.05 fold enrichment (6-mer frequency, TF over GST control)"
same,binding signal,[12],"1.03 fold enrichment (6-mer frequency, TF over GST control)"
same,binding signal,[13],"1.04 fold enrichment (6-mer frequency, TF over GST control)"

# Reference: article PMC7862700, “An all-to-all approach to the identification of sequence-specific readers for epigenetic DNA modifications on cytosine”
